Compound activity as filed in PubChem.
RAD52 anneal inh = inhibitors of human RAD52 DNA annealing; P43351; recombinant RAD52 DNA annealing, FRET fluorescence; inhibition, % at 18.7 µM; 0.46% of 360,000 active; AID 651710;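 active means every replicate showing at least 50% inhibition; inconclusive means mean inhibition at least 50% but not in every replicate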
INS-1E GSIS act = GLuc luminescence reporter in INS-1E cells, primary screen for activators of glucose-dependent secretion of insulin | INS-1E GLuc reporter insulin secretion, 2-3 h | activation, % at 16.6 µM | 0.61% of 370,000 active | AID 743287;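 active means lowest replicate activation of at least 40%, so every replicate reaches that level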
dFosB activator = activators of mouse delta FosB homodimer | P13346 | purified delta FosB, TAMRA-CDK5 oligo fluorescence polarization; percent of positive-control signal above neutral wells | activation, % at 25 µM | 0.99% of 340,000 active | AID 493131;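 active means mean activation above about 17%, with every replicate also reaching it, limit read from the data, passing the limit was not always enough; inconclusive means only one of the two conditions met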
RAD54 inh = RAD54 (human) branch migration inhibition | Q92698 | RAD54 Holliday junction branch migration, FAM/BHQ fluorescence | inhibition, % at 10.4 µM | 0.14% of 360,000 active | AID 602329;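 active means mean normalized replicate activity at least 40 and at least half of replicates scoring 40 or more; inconclusive means only one of the two criteria met; inactive means mean below 40 and under half of replicates reaching 40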;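 further: inhibitors cause a drop in the FAM fluorescence signal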
Target sequence (Q92698 whole entry, looked up): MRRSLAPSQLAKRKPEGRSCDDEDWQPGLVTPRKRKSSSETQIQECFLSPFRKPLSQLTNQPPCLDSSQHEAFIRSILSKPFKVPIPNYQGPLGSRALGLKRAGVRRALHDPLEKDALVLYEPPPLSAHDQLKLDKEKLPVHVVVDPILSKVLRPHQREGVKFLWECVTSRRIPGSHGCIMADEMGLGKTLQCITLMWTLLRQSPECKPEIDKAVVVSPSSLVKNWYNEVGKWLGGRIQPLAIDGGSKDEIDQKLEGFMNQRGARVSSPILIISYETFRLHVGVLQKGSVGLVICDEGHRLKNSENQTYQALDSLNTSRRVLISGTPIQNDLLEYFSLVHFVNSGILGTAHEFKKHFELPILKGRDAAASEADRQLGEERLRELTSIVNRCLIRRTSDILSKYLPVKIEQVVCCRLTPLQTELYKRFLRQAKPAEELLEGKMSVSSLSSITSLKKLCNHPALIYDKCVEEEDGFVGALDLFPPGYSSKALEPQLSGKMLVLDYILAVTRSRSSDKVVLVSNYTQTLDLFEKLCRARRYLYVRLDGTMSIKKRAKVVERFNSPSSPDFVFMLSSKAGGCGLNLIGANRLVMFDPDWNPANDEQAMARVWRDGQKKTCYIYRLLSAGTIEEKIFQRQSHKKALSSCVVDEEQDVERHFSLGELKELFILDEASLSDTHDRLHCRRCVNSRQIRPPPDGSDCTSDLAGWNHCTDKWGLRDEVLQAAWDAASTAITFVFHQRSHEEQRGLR
MLL AF4-AF9 inh = inhibitors of human MLL-AF4/AF9 interaction; AlphaScreen, biotin-AF4 peptide binding to FLAG-AF9; P42568; inhibition, % at 10 µM; 0.47% of 350,000 active;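 active means every replicate reaching a set inhibition limit, whatever the replicate mean, cut at about 25% in these data; inconclusive means mean inhibition reaches that limit but some replicates miss it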
DENV2 CPE rescue = inhibitors of DENV2 cytopathic effect | DENV2-infected cells, cytopathic effect rescue, plate reader | CPE inhibition, % at 9.99 µM | 1.7% of 350,000 active | AID 651640; in the data active means CPE inhibition above about 20%, passing the limit was not always enough; inconclusive means no clear call, values can overlap the other calls; tested in BHK-21 cells
Each line names hits and unclear results; the compound was inactive in the other large screens; ! = not active in a repeat. An excerpt weighted towards active compounds, which were near 3.1% of everything screened.

O=C(COc1ccc(/C=C2/NC(=O)NC2=O)cc1)Nc1ccc(F)cc1	dFosB activator 40
CCCN(C)C[C@@H]1Oc2ncc(C#Cc3ccccc3OC)cc2C(=O)N([C@H](C)CO)C[C@@H]1C	RAD52 anneal inh 56.6 (no result: INS-1E GSIS act, dFosB activator)
Cc1noc(C)c1S(=O)(=O)Nc1ccc2c(c1)CC(=O)N([C@@H](C)CO)C[C@@H](C)[C@@H](CN(C)S(=O)(=O)c1cn(C)cn1)O2	none (no result: dFosB activator)
C[C@@H]1CN([C@@H](C)CO)C(=O)Cc2cc(NS(=O)(=O)c3ccc(Cl)cc3)ccc2O[C@@H]1CN(C)C(=O)Nc1ccc(F)cc1	none (no result: dFosB activator)
CCCNC(=O)N1[C@@H](CO)[C@@H](c2ccccc2)[C@@H]1CNC(C)=O	none (no result: dFosB activator)
Cc1ccc(S(=O)(=O)N(C)C[C@@H]2OCCCC[C@H](C)Oc3ccc(NC(=O)Nc4ccc(C(F)(F)F)cc4)cc3C(=O)N([C@H](C)CO)C[C@@H]2C)cc1	DENV2 CPE rescue 23 (no result: dFosB activator)
CC(C)NC(=O)N(C)C[C@H]1Oc2cc(C3=CCCC3)ccc2S(=O)(=O)N([C@@H](C)CO)C[C@H]1C	none (no result: dFosB activator, DENV2 CPE rescue)
COc1cccc(-c2ccc(C3[C@H]4CNC[C@@H]3N4C(=O)Nc3ccc4c(c3)OCO4)cc2)c1 (stereo partly drawn)	RAD52 anneal inh 71 (no result: dFosB activator, RAD54 inh)
COc1ccc2cc1Oc1ccc(cc1)C[C@H]1c3c(cc(OC)c4c3Oc3c(ccc5c3[C@H](C2)N(C)CC5)O4)CCN1C	dFosB activator inconclusive, RAD54 inh 74.4 (no result: RAD52 anneal inh, INS-1E GSIS act, MLL AF4-AF9 inh, DENV2 CPE rescue)
CCCNC(=O)N1[C@H](C#N)[C@@H](c2ccccc2C2=CCCC2)[C@@H]1CO	DENV2 CPE rescue 23 (no result: dFosB activator, RAD54 inh)
C[C@H]1CN([C@@H](C)CO)C(=O)c2cc(NS(=O)(=O)c3cn(C)cn3)ccc2O[C@H]1CN(C)Cc1ccc(Oc2ccccc2)cc1	none (no result: dFosB activator)
CN(C)C=Nc1ncc2c3ccccc3n(Cc3ccccc3)c2c1C#N	none (no result: RAD52 anneal inh, MLL AF4-AF9 inh, DENV2 CPE rescue)
CN(C)CCCNc1nc2cc(-c3cncnc3)sc2c(=O)n1C	none (no result: dFosB activator)
C[C@@]12C(=O)N(c3ccc(F)cc3)C(=O)N1[C@@H]1c3ccccc3OC[C@@H]1[C@H]2c1ccccc1	DENV2 CPE rescue 21
COc1ccc2c(c1)/C(=C/c1cc(OC)c(OC)c(OC)c1)C(=O)N2	DENV2 CPE rescue 29 (no result: RAD54 inh)
COc1cccc(S(=O)(=O)Nc2ccc3c(c2)[C@H]2C[C@@H](CC(=O)N[C@@H](C)c4ccccc4)O[C@H](CO)[C@H]2O3)c1	DENV2 CPE rescue inconclusive (no result: dFosB activator)
CCCc1cc(NCCN(C)C)n2c(nc3ccccc32)c1C#N	DENV2 CPE rescue inconclusive
Nc1c(-c2ccccc2)nc2ncccn12	INS-1E GSIS act 48.7, DENV2 CPE rescue 27.7 (no result: dFosB activator, RAD54 inh, MLL AF4-AF9 inh)
COc1ccc(S(=O)(=O)N(C)C[C@H]2Oc3ccc(NC(=O)Nc4ccc(F)cc4)cc3CC(=O)N([C@@H](C)CO)C[C@H]2C)cc1	DENV2 CPE rescue 23 (no result: RAD52 anneal inh, dFosB activator, MLL AF4-AF9 inh)
CCCCNC(=O)O[C@H]1C[C@@H]2CCN3C(=O)CCC[C@H]([C@H]1Cc1ccccc1)[C@H]23	DENV2 CPE rescue 53.9
COC(=O)c1cccc(NC(=O)c2ccc3c(c2)C(=O)N(C(C)(C)C)C3=O)c1	DENV2 CPE rescue inconclusive
O=C(N/N=C/c1cccnc1)c1cccc(F)c1	none
ClC(Cl)(c1nnnn1-c1ccccc1)c1nnnn1-c1ccccc1	INS-1E GSIS act 139 (no result: RAD52 anneal inh, MLL AF4-AF9 inh, DENV2 CPE rescue)
CCN(C[C@H]1N[C@H](CO)[C@@H]1c1ccc(-c2ccc(F)cc2)cc1)C(=O)COC	DENV2 CPE rescue 45 (no result: dFosB activator)
Cc1ccc(NC(=O)NCCN2CCCCC2)cc1Cl	MLL AF4-AF9 inh 26
CCCCCC(=O)N1C[C@@H](O)[C@H](n2cc(C3CC3)nn2)C[C@@H]1c1ccccc1	none (no result: dFosB activator, RAD54 inh)
Cc1sc2nc(SCCN(C)C)n(-c3ccccc3)c(=O)c2c1-c1ccc(F)cc1	dFosB activator 22
COc1ccc(NC(=O)N(C)C[C@H]2Oc3ccc(NS(=O)(=O)c4ccccc4)cc3CC(=O)N([C@H](C)CO)C[C@H]2C)cc1	none (no result: dFosB activator, RAD54 inh)
CCN1CCN(c2cc(C)c3cc(NC(=O)c4cccc(OC)c4)ccc3n2)CC1	none (no result: INS-1E GSIS act)
CCOC(=O)C(=C1Nc2ccccc2N1)n1c(-c2cnccn2)nc2ccccc21	DENV2 CPE rescue 57 (no result: dFosB activator, RAD54 inh)
O=C(N/N=C/c1ccncc1)c1cccc(NC(=O)c2ccccc2Cl)c1	none (no result: RAD54 inh)
O=C(CN1CCOCC1)N1CCCCN2[C@@H](CO)[C@@H](c3ccc(-c4ccccc4)cc3)[C@@H]2C1	DENV2 CPE rescue 61 (no result: dFosB activator)
CCCCCc1cc(=O)oc2c(C(CCN3CCCCC3)c3ccc(OC)cc3)c(OC)cc(OC)c12 (stereo not drawn)	none (no result: INS-1E GSIS act)
CCOc1ccccc1NC(=O)c1nnn(CC(=O)Nc2cc(C)cc(C)c2)c1N	dFosB activator 26
COc1ccc2c3c(n(C)c2c1)[C@H](CO)N(Cc1ccccc1Cl)CC31CCN(C(=O)CC2CC2)CC1	DENV2 CPE rescue 31 (no result: dFosB activator, RAD54 inh)
Cc1noc(C)c1S(=O)(=O)N(C)C[C@@H]1OCCCC[C@@H](C)Oc2ccc(NS(C)(=O)=O)cc2C(=O)N([C@H](C)CO)C[C@@H]1C	none (no result: dFosB activator)
COc1ccc2c(c1)CCC(=O)[C@H](O)C[C@H](c1ccccc1)OC2=O	DENV2 CPE rescue inconclusive (no result: dFosB activator, RAD54 inh)
CCCCCCN1C[C@@H](O)[C@H](n2cc(-c3ccc(F)cc3)nn2)C[C@@H]1c1ccc(C)cc1	DENV2 CPE rescue 72 (no result: dFosB activator)
C[C@H]1CCCCO[C@@H](CN(C)C(=O)Nc2ccccc2)[C@@H](C)CN([C@@H](C)CO)C(=O)c2cc(NS(C)(=O)=O)ccc2O1	DENV2 CPE rescue inconclusive (no result: dFosB activator)
CC1CCN(CCOCCOc2ccc(Br)cc2Cl)CC1	none (no result: RAD52 anneal inh, MLL AF4-AF9 inh, DENV2 CPE rescue)
O=C(CCNC(=O)C1CCN(S(=O)(=O)c2ccccc2)CC1)NCc1ccccn1	none
Cc1ccc(S(=O)(=O)N(C)C[C@H]2Oc3ccc(NS(C)(=O)=O)cc3C(=O)N([C@H](C)CO)C[C@H]2C)cc1	none (no result: dFosB activator)
COc1ccc(S(=O)(=O)N2CCC3CC2c2cc(-c4ccc5c(c4)OCO5)ccc23)cc1 (stereo not drawn)	DENV2 CPE rescue 89 (no result: dFosB activator)
COc1ccc(CN(C)C[C@@H]2Oc3ccc(NS(=O)(=O)c4c(C)noc4C)cc3C(=O)N([C@H](C)CO)C[C@H]2C)cc1	none (no result: dFosB activator)
COC(=O)C1=C(C)N(Cc2cccc(C(F)(F)F)c2)C(=NCc2ccccc2C(F)(F)F)NC1c1cccc(C(F)(F)F)c1 (stereo not drawn)	none (no result: INS-1E GSIS act, dFosB activator, RAD54 inh, MLL AF4-AF9 inh)
